Measurements reported in PubChem BioAssay (NCI).
“And” between values parts separate entries of the source, which are not always exact repeats. Equal values may be shown once. About 83,000 compounds went through this panel and 20% of them were active in at least one assay; those are over-represented in the sample as a whole.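 For each line, cells grew in 96-well plates with the test compound present at a single concentration for 48 hours.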 The source made the active and inactive calls. The calls were made as follows: active = growth percent below 10; inactive = the rest.

Columns and labels:
Assay in all cases: NCI-60 one-dose screen, 48 h (100 = growth as untreated, 0 = no growth, -100 = all killed)
Settings in all cases: 10 µM unless noted
DU-145 prostate = system: DU-145 prostate
K-562 leukemia = system: K-562 leukemia
MALME-3M melanoma = system: MALME-3M melanoma
MDA-MB-231 breast = system: MDA-MB-231 breast
RXF 393 renal = system: RXF 393 renal
SF-268 CNS = system: SF-268 CNS
SF-295 CNS = system: SF-295 CNS
SF-539 CNS = system: SF-539 CNS
UACC-257 melanoma = system: UACC-257 melanoma
M14 melanoma = system: M14 melanoma

Measured: growth

Oc1c(Cl)c2ccccc2c2ccccc12
inactive: DU-145 prostate 102% | MALME-3M melanoma 123% | MDA-MB-231 breast 95.5% | RXF 393 renal 116% | SF-268 CNS 104% | SF-295 CNS 120% | SF-539 CNS 107% | UACC-257 melanoma 103% | M14 melanoma 108%
active: K-562 leukemia -12.5%

O=C(Oc1cccc2cccnc12)c1ccccc1
inactive: DU-145 prostate 92.9% and 107% | K-562 leukemia 48.5% | MALME-3M melanoma 89.8% and 99% | MDA-MB-231 breast 84.5% and 104% | RXF 393 renal 99.5% and 108% | SF-268 CNS 87.1% and 102% | SF-295 CNS 97.5% and 98.7% | SF-539 CNS 97.9% and 106% | UACC-257 melanoma 86% and 96.8% | M14 melanoma 83.2% and 96.9%

O=C1c2ccccc2C(=O)c2sc(Nc3cccc(Cl)c3)nc21
active: DU-145 prostate -93.9% | K-562 leukemia 6.87% | MALME-3M melanoma -89.9% | MDA-MB-231 breast -8.62% | RXF 393 renal -11.5% | SF-268 CNS -7.47% | SF-539 CNS -91.5% | UACC-257 melanoma -74.9% | M14 melanoma -89.1%
inactive: SF-295 CNS 66.2%

CC1OC(OC2C(OC3CCC4(C)C(CCC5(C)C4CC=C4C6CC(C)(C)CCC6(CO)C(O)CC45C)C3(C)C)OC(C(=O)O)C(OC3OC(COC4OC(CO)C(O)C(O)C4O)C(O)C(O)C3O)C2O)C(O)C(O)C1O (stereo not given)
active: DU-145 prostate 7.81% | K-562 leukemia -30.8% | MALME-3M melanoma -73% | MDA-MB-231 breast -86.1% | RXF 393 renal -51.2% | SF-268 CNS 1.99% | SF-295 CNS -85.2% | SF-539 CNS -84.5% | UACC-257 melanoma -49.3% | M14 melanoma -67.4%

O=C1C=CC(=O)N1C1c2ccccc2-c2ccccc21
inactive: DU-145 prostate 103% | K-562 leukemia 18.5% | MALME-3M melanoma 90.1% | MDA-MB-231 breast 97.9% | RXF 393 renal 80.5% | SF-268 CNS 102% | SF-295 CNS 99.5% | SF-539 CNS 98.3% | UACC-257 melanoma 85.7% | M14 melanoma 96.5%

Cc1ccc(N=C=C(c2ccccc2)c2ccccc2)cc1
inactive: DU-145 prostate 108% | MALME-3M melanoma 95% | MDA-MB-231 breast 83.3% | RXF 393 renal 92.5% | SF-268 CNS 93.5% | SF-295 CNS 98% | SF-539 CNS 91% | UACC-257 melanoma 89.1%
active: K-562 leukemia 8.39% | M14 melanoma -7.3%

S=C(N/N=C/c1ccccn1)Nc1ccccn1
active: K-562 leukemia 8.45% | RXF 393 renal 2.43% | UACC-257 melanoma -14.9% | M14 melanoma 0.168%
inactive: DU-145 prostate 28.4% | MALME-3M melanoma 10.6% | MDA-MB-231 breast 42.4% | SF-268 CNS 32% | SF-295 CNS 27.1% | SF-539 CNS 14.1%

CCOc1ccc(-c2nc3ccc(-c4nc5ccc(N6CCN(C)CC6)cc5[nH]4)cc3[nH]2)cc1
active: DU-145 prostate -100% | MALME-3M melanoma -87.8% | MDA-MB-231 breast -84.2% | RXF 393 renal -86.2% | SF-268 CNS -83.9% | SF-295 CNS -81.9% | SF-539 CNS -97.9% | UACC-257 melanoma -64.8% | M14 melanoma -85.1%
inactive: K-562 leukemia 24.9%

COC(=O)c1nc(=S)[nH]c(C(=O)OC)c1C(=O)c1ccc2ccccc2c1
inactive: DU-145 prostate 110% | K-562 leukemia 102% | MALME-3M melanoma 94.5% | MDA-MB-231 breast 90.4% | RXF 393 renal 99.6% | SF-268 CNS 102% | SF-295 CNS 98.6% | SF-539 CNS 92.5% | UACC-257 melanoma 112% | M14 melanoma 112%

CN(C)c1ccc(C(=C2C=CC(=[N+](C)C)C=C2)c2ccc(N(C)C)cc2)cc1 (tested in a mixture with another compound)
active: DU-145 prostate -99.4% | K-562 leukemia -55.3% | MALME-3M melanoma -62.7% | MDA-MB-231 breast -60.9% | RXF 393 renal -70.1% | SF-268 CNS -92.2% | SF-295 CNS -45.1% | SF-539 CNS -94.2% | UACC-257 melanoma -67.4% | M14 melanoma -63.2%

CCN(CC)CCOc1ccc(-c2nc3cc(Cl)ccc3s2)cc1
active: K-562 leukemia -99.1% | MDA-MB-231 breast -44.8% | SF-295 CNS -71.5% | SF-539 CNS -15.5% | UACC-257 melanoma -36.2% | M14 melanoma -75.4%
inactive: DU-145 prostate 12% | MALME-3M melanoma 28.7% | RXF 393 renal 29.8% | SF-268 CNS 16.5%

Cc1ccc(C(=Nc2ccccc2)N=P(c2ccccc2)(c2ccccc2)c2ccccc2)cc1
inactive: K-562 leukemia 15.6%
active: DU-145 prostate -0.576% | MALME-3M melanoma -67.8% | MDA-MB-231 breast -41% | RXF 393 renal -23.3% | SF-268 CNS -0.449% | SF-295 CNS -93.4% | SF-539 CNS -42.9% | UACC-257 melanoma -17.3% | M14 melanoma -79%
